Laboratory results as given in PubChem BioAssay (NCI).
Compounds without any hit were thinned out: in the full panel of roughly 83,000, 20% have a hit.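 Assay: single dose, 48 h. Readout: percent growth (0 = no net growth; negative = cell death). Active: <10.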 A number with no mark means an inactive call. The source made the active and inactive calls.

These compounds were tested on HT29 colon (assay: NCI-60 one-dose screen, 48 h (100 = growth as untreated, 0 = no growth, -100 = all killed)). Details: 10 µM unless noted.
Procedure: Growth inhibition of the HT29 human tumor cell line is measured as a screen for anti-cancer activity. Cells are grown in 96 well plates and exposed to the test compound for 48 hours. Compounds are tested at a single concentration, which is 10^-5 M for most compounds. The reported endpoint is percent growth (GI% or GIPRCNT), where numbers from 0 - 100% represent growth inhibition, and numbers from -100% - 0 represent cell death. For example, a value of 40 represents 60% growth inhibition. A value of 0 means no net growth occurred over the course of the experiment. A value of -40 indicates 40% of cells at the beginning of the experiment died by the end of the experiment. A value of -100 means all cells are dead at the end of the experiment.
NCI-60 Human Tumor Cell Lines Screen was performed using the standard one-dose NCI protocol, which is described in more detail at https://dtp.cancer.gov/discovery_development/nci-60/default.htm.
Compounds with GIPRCNT values below 10 were considered active. Activity score was based on GIPRCNT using the following formula: […]
Score is 0 for GIPRCNT values of 100 or above, 50 for GIPRCNT values of 0, and 100 for GIPRCNT values of -100.
Cc1ccc(Nc2nc(NCCO)c3ccccc3n2)cc1C gave a growth of 12.9%.
With CNCc1ccccc1CN(CC(=O)Nc1ccc2c(c1)CC1(C2)C(=O)Nc2ncccc21)C(=O)C(C)(C)C (stereo not given) the growth was 105%.
In the case of O=c1cc(-c2ccc3c(c2)OCCO3)oc2cc(Cl)ccc12, the growth was -16.8% (active).
For COc1cc2c(cc1OC)C(=O)OC2, the growth was 109%.
CCCCn1cnc(-c2cc(-c3ccccc3)cc(C(F)(F)F)c2)n1 showed a growth of 101%.
COc1ccc(-c2nsc3c2NC(=O)CC3c2cccc(F)c2)cc1 (stereo not given) was tested, and the growth was 10.4%.
With Cn1nc(C(F)(F)F)cc1-c1cc(Cl)c(OCc2ccc(Cl)cc2)c(-c2ccc(Cl)c(C(F)(F)F)c2)c1O the growth was 5.38% (active).
Cc1nn(-c2ccc(Cl)cc2)c(=O)n1CCN1CCOCC1 gave a growth of 104%.
Cc1c(-c2ccc(-c3ccccc3F)cc2)nc2ccc(F)cc2c1C(=O)O was tested, and the growth was 28.3%.
Cc1cc2nc3c(=O)[nH]c(=O)nc-3n(CC=O)c2cc1C showed a growth of 102%.
Cc1cc(C)c([O-])c(CN(C)CCN(C)Cc2cc(C)cc(C)c2[O-])c1.O=C([O-])c1cccc(C(=O)[O-])n1.[Ti+4] was tested, and the growth was -32.8% (active).
In the case of N=C(N)c1ccc(-c2ccc(-c3cc(Cl)cc(Cl)c3)o2)nc1, the growth was -81.7% (active).
CCN(CC)CCCNc1cccc2c(C)cc(OC)nc12 showed a growth of 87.6%.
Compound CCOc1cccc(/C=N/NC(=O)Cc2ccc(Nc3ccnc(C(F)(F)F)c3)cc2)c1O has a growth of 85%.
For CCN(CC)Cc1cc(Nc2nc(NC3CCC(N(C)C)CC3)c3ccccc3n2)ccc1OC (stereo not given), the growth was 14.2%.
With COS(=O)(=O)CCN(CCOS(C)(=O)=O)S(C)(=O)=O the growth was 85.4%.
CC(=O)c1cccc(Nc2ncnc3ccc(NC(=O)c4ccco4)cc23)c1 gave a growth of 82.9%.
In the case of COc1ccc2c(c1)CCCC21C(=O)Nc2ccccc21 (stereo not given), the growth was 87.4%.
Compound Nc1nonc1-c1nc2ccccc2n1Cc1ccc(F)cc1 has a growth of 17.3%.
For CCCCCCCCCCCCCCCC1=NCC[N+]1(CCO)CCO, the growth was 12.4%.
O=C(/C=C/c1cccc([N+](=O)[O-])c1)c1ccc(Nc2nc(N3CCCCC3)nc(N3CCCCC3)n2)cc1 was tested, and the growth was 88.6%.
NS(=O)(=O)c1ccc(N2N=C(c3cccs3)CC2c2ccccc2O)cc1 (stereo not given) was tested, and the growth was -25.6% (active).
Work on C#CC[C@@H]1C[C@]2(C)[C@H]3CC[C@@H]4[C@H]5C(C(=C)C)CC[C@]5(C(=O)NCCN(CCN)CCN)CC[C@@]4(C)[C@]3(C)CC[C@H]2C(C)(C)[C@H]1OC(C)=O (stereo not given in full) yielded a growth of 46.8%.
For C/C(=N\NC(=S)N1CCCCC1)c1ccccn1, the growth was 8.66% (active).
O=C1C2=C(C(=O)c3c(O)ccc(O)c31)N(c1ccc(N3CCOCC3)nc1)Cc1ccccc1O2 was tested, and the growth was -47.7% (active).
Work on COc1ccc2[nH]cc(C(c3ccc(Cl)cc3)N3CCCC3)c2c1 (stereo not given) yielded a growth of 102%.
Work on Cc1nc([C@H]2CC[C@H]3[C@@H]4CCC5=CC(=O)CC[C@]5(C)[C@H]4CC[C@]23C)cs1 yielded a growth of 62.2%.
Cc1ccc(NC(=O)c2nc(S(C)(=O)=O)oc2-c2ccc(F)cc2)cc1Nc1ccc2ncn(C)c(=O)c2c1 gave a growth of 15.8%.
For OC(c1cc(-c2ccc(C(F)(F)F)cc2)nc(-c2ccc(C(F)(F)F)cc2)c1)C1CCCCN1 (stereo not given), the growth was -81.7% (active).
O=C(O)C1[S][Sb]([CH](C(=O)O)[CH](C(=O)O)[Sb]2[S]C(C(=O)O)C(C(=O)O)[S]2)[S]C1C(=O)O (stereo not given) gave a growth of 80.8%.
Work on CC1C2CCC(C2)C1COCCOCCO (stereo not given) yielded a growth of 102%.
CC(C)NC(=O)OCC#CCOC(=O)NC(C)C showed a growth of 104%.
With c1ccc(C(CC2=NCCCN2)c2ccccc2)cc1 the growth was 102%.
CCC(=O)NC(O)C(Cl)(Cl)C(C)Cl (stereo not given) showed a growth of 95.4%.
For Nc1cccc(S(=O)(=O)c2cccc(N)c2)c1, the growth was 110%.
In the case of COc1cc(C)cc2oc3oc(=O)c(-c4csc(-c5cc6ccccc6oc5=O)n4)cc3c(=O)c12, the growth was 110%.
In the case of CC1=C(O)C(=O)C(c2c(C)cc(C)c(Br)c2C)=C(O)C1=O, the growth was 66.7%.
C#CC[C@@H]1C[C@]2(C)[C@H]3CC=C4[C@H]5[C@@H](C)[C@H](C)CC[C@]5(C(=O)NCCCCCCCCN)CC[C@@]4(C)[C@]3(C)CC[C@H]2C(C)(C)[C@H]1OC(C)=O was tested, and the growth was -65.4% (active).
COc1ccc2[nH]c(O)c(/C=c3/ccc4c(c3)N=C(c3ccc(C(F)(F)F)cc3)N=4)c2c1 gave a growth of 80%.
For C=CC[C@]1(O)CC[C@H]2[C@@H]3CCc4cc(O)ccc4[C@H]3CC[C@@]21C, the growth was 91.2%.
